# Most compounds without a hit are left out; they make up all but 19% or so of the library.
# HT1080 IDH1KD tx: qHTS for induction of synthetic lethality in tumor cells producing 2HG: qHTS for the HT-1080-IDH1KD cell line; HT-1080 IDH1 knockdown viability, ATP luminescence, 48 h; Potency, µM (series often up to 46.1 µM), without a hit: at the top dose activity, negative = toxicity, hits mostly cytotoxic; 2% of 360,000 active; AID 686971, 2013;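 also: potency is read from the fitted curve at half-maximal effect; 0% = DMSO wells and -100% = cell-free medium wells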
#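 Luminescent ATP read-out (CellTiter-Glo, 10 min at room temperature) after 48 h compound exposure at 37 °C gave viability of IDH1-knockdown HT-1080 cells. Activity was normalised to DMSO and cell-free wells, then fitted as concentration-response curves.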
# ELG1 DNA repair: qHTS screen for small molecules that inhibit ELG1-dependent DNA repair in human embryonic kidney (HEK293T) cells expressing luciferase-tagged ELG1 | HEK293T ELG1-luciferase reporter, luminescence, 16 h; DNA damage induced by 5-fluorouridine | Potency, µM (titrated, usually from 46.1 µM), for inactives: at the highest dose activity change, negative = inhibition, usual class: inhibitors | 2.3% of 330,000 active | AID 504467, 2011; also: potency is read from the fitted curve at half-maximal effect; nearly all actives have a fitted effect of over 55% in size
#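 Reporter activity after DNA damage by 5-fluorouridine is monitored. Compound-treated cells incubate 16 hr at 37 °C, then ONE-Glo is added for 30 min before luminescence reading.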
# TDP1 cell CPT: qHTS for Inhibitors of human tyrosyl-DNA phosphodiesterase 1 (TDP1): qHTS in cells in presence of CPT. AID 686979, 2013. chicken DT40 Tdp1-/-;hTDP1 cells + 20 nM CPT, ATP luminescence, 48 h. 12% of 420,000 active. Potency, µM (top dose mostly 46.2 µM), for the others: top-dose activity change, negative = growth inhibition, most hits filed as inhibitors; also: potency is read from the fitted curve at half-maximal effect; nearly all actives have a fitted effect of over 55% in size
#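 Chicken DT40 Tdp1-/- cells stably complemented with human TDP1 were seeded at 400 cells/well in medium containing 20 nM camptothecin, exposed to pin-transferred compounds, and grown at 37 °C for at least 48 hr. Viability was read as ATP luminescence.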
# IL-1B inflam inh: qHTS for Inhibitors of Inflammasome Signaling: IL-1-beta AlphaLISA Primary Screen | THP-1 LPS/ATP IL-1B secretion, AlphaLISA, 16 h; stronger effect = lower value | activity change, % at 57.5 µM | 4.7% of 360,000 active | AID 743279, 2014; in the data active = activity change below about -50%; inconclusive = mostly about -30% to -49%
#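 THP-1 cells pretreated 1 hr with compounds (up to 57.5 uM final), then stimulated with LPS (250 ng/mL final) plus ATP (1.25 mM final); secreted IL-1B measured by AlphaLISA after 16 hr, decreased signal indicating inhibition.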
# DT40 TDP1 no CPT: qHTS for Inhibitors of human tyrosyl-DNA phosphodiesterase 1 (TDP1): qHTS in cells in absence of CPT; DT40 Tdp1-/- hTDP1 cells, no CPT, ATP luminescence, 48 h; Potency, µM (doses to about 46.2 µM), without a hit: top-dose activity change, negative = growth inhibition, hits mostly inhibitors; 15% of 420,000 active; also: potency is read from the fitted curve at half-maximal effect; nearly all actives have a fitted effect of over 55% in size
#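 Seeded 400 DT40-hTDP1 cells/well (vehicle DMSO, no 20 nM CPT); pinned compounds; ≥48 hr at 37 °C; CellTiter-Glo luminescence as viability measure.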
# HT1080-NT tox: qHTS for induction of synthetic lethality in tumor cells producing 2HG: qHTS for the HT-1080-NT fibrosarcoma cell line; HT-1080-NT fibrosarcoma viability, CellTiter-Glo ATP luminescence, 48 h; Potency, µM (highest dose often 46.1 µM), inactives show at the highest dose activity, negative = less viability, hits mostly cytotoxic; 1.6% of 360,000 active;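 also: NT is the 2HG producing partner of a matched IDH1 knockdown line; potency is read from the fitted curve at half-maximal effect; 0% = DMSO-treated cells and -100% = media-only wells without cells; nearly all actives have a fitted effect of over 55% in size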
#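 Viability by CellTiter-Glo luminescence after 48 h compound exposure at 37C of HT-1080-NT cells (750/well, RPMI, 5% FBS). % activity scaled between DMSO wells and medium-only wells, then curve-fitted and categorized by curve class.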
# * hit, by the source's call; u = inconclusive; x = no result given; ! = a repeat was not active; [ ] = remark or other dose. Unless noted, calls follow the shape of the dose curve; as a rule, active = well fitted curve in the direction sought with a large enough effect; inconclusive = small, poorly fitted or top-dose-only effect, or another doubt; inactive = no such curve, though single readings can be large; an effect the other way counts as inactive or inconclusive. Unless noted, % is scaled to controls: 0 for no effect and ±100 for the full control effect.
SMILES,HT1080 IDH1KD tx,ELG1 DNA repair,TDP1 cell CPT,IL-1B inflam inh,DT40 TDP1 no CPT,HT1080-NT tox
COC(=O)C1=C(c2cccc(OC)c2OC)C[C@@H]2CC[C@H]1N2C(=O)NCc1ccc(C(F)(F)F)cc1,0%,x,-3%,-3,u,6%
CC(C)(C)NC(=O)N1c2ccccc2Sc2ccccc21,-19%,u,-29%,12,1%,-19%
CC1CN2C(=O)C1(c1ccccc1)C(=O)NC2=S (configuration not stated),9%,x,-8%,10,-20%,7%
COC(=O)C1=C(c2ccc(Cl)c(C(F)(F)F)c2)C[C@@H]2CC[C@H]1N2C(=O)NC1CCCCC1,u,u,13µM*,-52*,21µM*,-29%
CCCCNCc1cc(Cl)c(OCCC)c(OCC)c1,u,-4%,u,-64*,u,u
O=C(O)CCC(=O)NCCC1=c2ccccc2=N/C1=C\c1c(O)n(Cc2ccc(F)cc2)c(=S)[nH]c1=O,0%,u,49%,-4,0%,-3%
O=Cc1cn(Cc2c(F)cccc2Cl)nc1-c1ccccc1,-12%,x,u,-12,u,-18%
CC1CCCC(=O)CCC/C=C/c2cc(O)cc(O)c2C(=O)O1 (configuration not stated),x,x,3%,x,-15%,x
COCCNC(=O)c1c(NC(=O)c2ccc(Br)o2)n(Cc2ccccc2)c2nc3ccccc3nc12,0%,u,18µM*,-10,u,3%
C[C@]12CCC(=O)C=C1CCc1ccc(O)cc12,x,x,-5%,x,-19%,x
CCn1nc(-c2ccccc2)nc2c(=O)n(C)c(=O)nc1-2,5.8µM*,u,1.3µM*,-114*,2.6µM*,4.1µM*
C=CCn1c(O)c(C(C)=NCCCn2ccnc2)c(=O)[nH]c1=O,21%,0%,2%,46,2%,1%
Cc1ccc(C2=NC(C)(C)N3C2C3c2ccc([N+](=O)[O-])cc2)cc1 (configuration not stated),-1%,1%,u,0,21µM*,1%
CCSc1nnc(NC(=O)c2cccn(Cc3ccccc3Cl)c2=O)s1,x,x,2%,x,11%,x
O=C(CCCCCCCCCCC(=O)NCc1cccnc1)NCc1cccnc1,4.6µM*,3.7µM*,u,39,u,u
O=C(Nc1ccc(Cl)c(C(F)(F)F)c1)c1ccc2c(c1)CCN2S(=O)(=O)c1ccccc1,x,x,9.2µM*,x,9.2µM*,x
COc1cc(Br)cc(CN2CCN(C)CC2)c1O,2%,10%,0%,2,1%,7%
CC(=O)c1ccc(OCC(=O)N2CCCC(N3CCN(c4ccccc4C)CC3)C2)cc1 (configuration not stated),0%,u,u,-2,u,4%
NC(N)=Nc1ccc2[nH]c3c(c2c1)C[C@]1(O)[C@@H]2Cc4ccc(O)c5c4[C@]1(CCN2CC1CC1)[C@@H]3O5,x,x,-24%,x,u,x
Cc1ccc(C2=CCNCC2)cc1,-1%,-2%,-2%,-1,-16%,6%
O=[N+]([O-])c1ccc(-c2ccccc2)c([As](=O)(O)O)c1,-26%,12%,13µM*,-18,9.2µM*,-29%
Nc1nc2ccc(Cl)cc2c2nc(-c3ccco3)nn12,-14%[92.2 µM],x,6.3µM*,x,8.9µM*,-25%[92.2 µM]
COc1ccc(NC(=O)N2CCC3(CC2)OCCO3)cc1,0%,u,u,2,-1%,5%
C[N+]1(C)CCC(OC(=O)C(c2ccccc2)c2ccccc2)CC1,5%,x,6%,-15,-4%,4%
COc1ccc(C(CNC(=O)Cc2ccc(Cl)c(Cl)c2)N(C)C)cc1 (configuration not stated),-11%,19%,u,-51*,u,-19%
SMILES,HT1080 IDH1KD tx,ELG1 DNA repair,TDP1 cell CPT,IL-1B inflam inh,DT40 TDP1 no CPT,HT1080-NT tox
COc1ccccc1N1CCN(Cc2ccc3c(c2)OCO3)CC1,u,x,-3%,12,u,-1%
Cc1nn(C(C)(C)C)c(C)c1/C=N/OC(=O)Nc1ccc(Cl)c(Cl)c1,-4%,-21%,15µM*,16,16µM*,-4%
COc1ccc(NC(=O)Nc2cccc3c2O[C@H](CN(C)C(=O)NC2CCCCC2)[C@@H](C)CN([C@H](C)CO)C3=O)cc1,0%,-16%,u,u,u,3%
NS(=O)(=O)c1ccc(N=Cc2c(O)n(C3CCCCC3)c(=O)n(C3CCCCC3)c2=O)cc1,u,u,15µM*,-100*,16µM*,u
CC[C@H](CO)Nc1nc(NCc2ccccc2)c2ncn(C(C)C)c2n1,x,x,25µM*,x,22µM*!,x
O=C1Nc2ccccc2C1Cc1nc2ccccc2c(=O)n1-c1ccccc1 (configuration not stated),0%,-9%,u,14,u,2%
O=C(NCCN1CCC2(CC1)C(=O)NCN2c1cccc(F)c1)c1ccc2ccccc2c1,21µM*,x,u,u,u,15µM*
COc1cccc(CNC(=O)CCC(=O)N2C[C@H]3C[C@H](C2)c2cccc(=O)n2C3)c1OC,3%,14%,5%,-2,6%,2%
O=C(Nc1ccc(Cl)cc1)N1CC1,-6%,x,8.2µM*,-5,15µM*,8%
O=C1NCN(c2ccccc2)C12CCN(C(c1ccccc1)c1nnnn1Cc1ccccc1)CC2 (configuration not stated),u,x,u,-13,u,-29%
C=CCn1c(O)c(C(C)=NC(C)c2ccccc2)c(=O)[nH]c1=O (configuration not stated),4%,u,u,12,16µM*,0%
CCC(=NCc1cccnc1)c1c(O)n(C2CCCCC2)c(=O)[nH]c1=O,-15%,-14%,u,-12,u,-1%
O=[N+]([O-])c1cc(-n2cnnn2)c(O)c([N+](=O)[O-])c1,-1%,16%,0%,1,3%,-3%
C=C[C@@]12CN(C)[C@H]3[C@H]1[C@@]1(C(=O)Nc4ccccc41)C1CC2[C@@H]3CO1,6%,0%,4%,-22,15%,22%

# High-throughput results deposited in PubChem BioAssay by National Center for Advancing Translational Sciences (NCATS).
